HSF1 inhib – HSF1 inhibition; NIH3T3-HGL HSE-luciferase, MG132-induced, luminescence 8 h; stronger effect = lower value; activity change, negative = inhibition, % at 7.5 µM (by protocol); 300,000 tested, 0.77% active; AID 2098;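 active = more than half of replicate wells show activity change below -50%, luminescence cut by over half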;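 note: luciferase reports HSF-1 transcriptional activity via heat shock element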
NALP1 inh – NALP1 inhibition | S. cerevisiae NALP1/ASC/caspase-1 growth, X-gal OD620, 72 h | inhibition, % at 10 µM | 280,000 tested, 0.61% active; in the data active = inhibition mostly above about 24%, no sharp cut-off; inactive = mostly below about 32%
Hsp70 activator – Hsp70 transcriptional activation, primary screen; HeLa Hsp70 promoter luciferase reporter, luminescence; scaled: vehicle 0, proteasome-inhibitor control 100%; activation, % at 10 µM; 200,000 tested, 0.04% active;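 active = activation above the mean across all tested compounds plus 3 SD, cutoff set per campaign, cut at about 5.5% in these data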
HSP90 inh – inhibitors of HSP90 luciferase refolding in rabbit reticulocyte lysate; 290,000 tested, 0.91% active; luciferase refolding luminescence, 3 h; AID 1789; inhibition, % at 5.6 µM;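 active = inhibition above the screen-wide mean plus 3 SD, computed separately per campaign, cut at about 16% in these data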;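 note: inhibitors lower the luminescence because luciferase stays unfolded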
HSF-1 act – increases HSF-1 driven luciferase reporter signal. AID 504408. activation, % at 9 µM. 300,000 tested, 1.7% active. NIH3T3-HGL HSF-1 luciferase reporter, MG132, 8 h; 100% = twice DMSO control signal;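 active = mean replicate activation of at least 50% with a set share of replicates each reaching 50%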
p-CIP stab down – compounds decreasing mouse p/CIP protein stability; decrease of EGFP signal, % at 10 µM; F442A p/CIP-EGFP cells, EGFP fluorescence, 16 h; Q05BA5; 290,000 tested, 0.01% active;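 active = EGFP signal decrease of at least 30% at 10 µM or well 3 SD below plate mean, unless failing retest; inactive = the rest, including hits failing retest or dose response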
Target sequence (Q05BA5 1-1403): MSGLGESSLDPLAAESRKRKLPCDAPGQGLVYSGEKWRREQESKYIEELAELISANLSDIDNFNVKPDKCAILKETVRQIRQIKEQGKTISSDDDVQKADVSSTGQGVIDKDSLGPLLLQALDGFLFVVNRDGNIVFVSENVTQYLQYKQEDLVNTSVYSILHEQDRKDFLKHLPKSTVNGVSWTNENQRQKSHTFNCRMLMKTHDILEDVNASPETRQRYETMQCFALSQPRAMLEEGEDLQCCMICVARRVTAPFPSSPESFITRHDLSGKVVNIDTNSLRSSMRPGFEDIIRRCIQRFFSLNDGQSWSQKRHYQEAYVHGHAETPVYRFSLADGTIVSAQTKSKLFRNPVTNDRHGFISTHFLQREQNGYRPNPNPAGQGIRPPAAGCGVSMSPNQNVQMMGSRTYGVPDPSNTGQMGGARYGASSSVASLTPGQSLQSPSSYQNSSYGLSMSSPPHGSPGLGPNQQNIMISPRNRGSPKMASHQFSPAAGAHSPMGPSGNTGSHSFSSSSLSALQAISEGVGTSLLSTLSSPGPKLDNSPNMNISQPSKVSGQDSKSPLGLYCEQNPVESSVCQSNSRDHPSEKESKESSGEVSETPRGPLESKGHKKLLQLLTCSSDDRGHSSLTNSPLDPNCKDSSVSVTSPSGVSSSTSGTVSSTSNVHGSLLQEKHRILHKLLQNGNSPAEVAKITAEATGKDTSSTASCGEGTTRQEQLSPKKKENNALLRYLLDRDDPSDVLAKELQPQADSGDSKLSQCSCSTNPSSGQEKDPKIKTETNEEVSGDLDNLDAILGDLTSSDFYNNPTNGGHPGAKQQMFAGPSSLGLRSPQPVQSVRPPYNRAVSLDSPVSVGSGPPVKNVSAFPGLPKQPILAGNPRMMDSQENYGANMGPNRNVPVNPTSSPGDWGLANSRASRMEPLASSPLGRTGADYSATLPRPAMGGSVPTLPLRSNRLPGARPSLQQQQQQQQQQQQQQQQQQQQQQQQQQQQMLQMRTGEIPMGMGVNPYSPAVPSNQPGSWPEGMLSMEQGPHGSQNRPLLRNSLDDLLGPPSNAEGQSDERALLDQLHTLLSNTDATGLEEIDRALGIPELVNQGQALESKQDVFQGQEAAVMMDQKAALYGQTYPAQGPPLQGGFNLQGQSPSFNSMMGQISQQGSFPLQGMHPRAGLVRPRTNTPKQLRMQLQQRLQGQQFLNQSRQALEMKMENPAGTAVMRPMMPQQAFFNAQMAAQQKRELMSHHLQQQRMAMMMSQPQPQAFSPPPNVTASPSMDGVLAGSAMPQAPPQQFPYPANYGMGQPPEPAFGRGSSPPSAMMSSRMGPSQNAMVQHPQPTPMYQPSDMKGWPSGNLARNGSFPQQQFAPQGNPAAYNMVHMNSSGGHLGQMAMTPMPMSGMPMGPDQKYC
Each line names hits and unclear results; the compound was inactive in the other large screens. This is a sample that favours compounds with a hit; in the whole collection about 3.8% have one here.

Cn1c(=O)oc2cc(S(=O)(=O)N3CCCCC3)ccc21	HSF-1 act 113.2 (no result: Hsp70 activator)
COc1ccc(-n2ncc3c2CC(C)(C)CC3NC(=O)Cc2nonc2C)cc1 (stereo not drawn)	none (no result: Hsp70 activator)
CCN(c1ccccc1)S(=O)(=O)c1ccc(NC(=O)c2nc(S(C)(=O)=O)ncc2Cl)cc1	none (no result: Hsp70 activator)
COc1ccccc1C1CCN(Cc2ccc3ccccc3c2)CC1	none (no result: Hsp70 activator)
COc1ccc(N2CCN(C(CNS(=O)(=O)c3ccccc3)c3ccccc3)CC2)cc1 (stereo not drawn)	none (no result: Hsp70 activator)
N#CC1CCN(C(=O)c2ccc3c(Cl)c4c(nc3c2)CCCC4)CC1	none (no result: Hsp70 activator)
O=C(CN1CCN(c2ccc(F)cc2)CC1)N1N=CCC1c1ccccc1 (stereo not drawn)	none
COc1ccc(C(=O)C(CN2CCOCC2)c2ccccc2)cc1F (stereo not drawn)	NALP1 inh 40.7
CCN(Cc1ccc2c(c1)OCO2)C(=O)/C=C/c1cccc(Br)c1	HSF1 inhib -74 (no result: Hsp70 activator)
Cc1ccc2nc(-c3ccc4c(c3)NC(=O)CO4)cn2c1	HSF-1 act 64 (no result: Hsp70 activator)
Cc1csc(NC(=O)CSc2nccn2C)n1	none (no result: Hsp70 activator)
O=C(NCc1cccc(C(F)(F)F)c1)c1ccc[nH]1	none (no result: Hsp70 activator)
O=S(=O)(c1ccc(Cl)s1)N1CCCc2cccc(O)c21	HSF-1 act 116.0
COC(=O)c1cccc(NC(=O)/C=C/c2ccc([N+](=O)[O-])cc2)c1	none
CN1CCN(CC(=O)N2N=C(c3cccs3)CC2c2ccco2)CC1 (stereo not drawn)	HSF1 inhib -58
CC1=NN(c2ccccc2)C(=O)/C1=C/C=C/C=C/N(C)C	none
CSc1cccc(NC(=O)/C=C/c2ccc(Cl)cc2)c1	none
O=C(NC(=S)NC1C2CC3CC(C2)CC1C3)c1ccccc1 (stereo not drawn)	HSF1 inhib -57.7 (no result: Hsp70 activator)
COc1ccc(-c2[nH]ncc2CN2CCC(c3ccncc3)CC2)cc1F	none (no result: NALP1 inh, Hsp70 activator)
Cc1ccccc1N(C(=O)c1csnn1)C(C(=O)NC(C)(C)C)c1ccncc1 (stereo not drawn)	HSF-1 act 93
Brc1ccc(CSc2nnc3ccccn23)cc1	HSF-1 act 58
Cc1cc(C)cc(Nc2ccc(C(=O)O)cc2[N+](=O)[O-])c1	none (no result: Hsp70 activator)
CCCCCSc1nc(C)c(CC(=O)O)c(=O)[nH]1	HSF1 inhib -92.4
N=c1c(C(=O)NCC2CCCO2)cc2c(=O)n3ccccc3nc2n1Cc1ccc(Cl)cc1 (stereo not drawn)	HSF-1 act 56.8 (no result: Hsp70 activator)
CCN(CC)S(=O)(=O)c1ccc(/C=C/C(=O)Nc2cccc(F)c2)cc1	HSF-1 act 66.5
O=S(=O)(Nc1nc2ccccc2[nH]1)c1ccccc1	none
CCOC(=O)C(NS(=O)(=O)c1ccccc1)(C(F)(F)F)P(=O)(OCC(C)C)OCC(C)C (stereo not drawn)	NALP1 inh 34
O=C(COC(=O)c1ccc(O)cc1O)c1ccc(Cl)cc1	HSF-1 act 61.3 (no result: NALP1 inh, Hsp70 activator, HSP90 inh, p-CIP stab down)
COc1cc(COCC(O)CN2CCN(CCN3C(=O)c4cccc5cccc(c45)C3=O)CC2)cc(OC)c1OC (stereo not drawn)	HSF-1 act 115
Cc1[nH]c2ccccc2c1C(=O)/C=C/c1ccccc1	HSF-1 act 70.3
COc1ccc(N(C(=O)c2ccccc2OC)C2C=CS(=O)(=O)C2)c(OC)c1 (stereo not drawn)	none
Fc1ccccc1SCc1nnc(-c2ccccc2Br)o1	HSF-1 act 79.3
O=C(CCNS(=O)(=O)c1ccccc1)N1CCN(C(c2ccccc2)c2ccccc2)CC1	none (no result: Hsp70 activator)
c1ccc(Cn2nnnc2C(c2cccs2)N2CCCCCC2)cc1 (stereo not drawn)	none
Cc1nc(-c2ccc3c(c2)OCCCO3)cs1	NALP1 inh 42.0, HSF-1 act inconclusive (no result: Hsp70 activator)
O=C(c1ccco1)N1N=C(c2cccs2)CC1c1ccco1 (stereo not drawn)	HSF-1 act 64
CCCCN(CCCC)S(=O)(=O)c1ccc(NC(=O)CN2CCOCC2)cc1	NALP1 inh 41
O=C(c1ccc(Cl)cc1)C(CN1CCCCC1)c1ccccc1 (stereo not drawn)	HSF-1 act 106.8 (no result: Hsp70 activator)
CCCNC(=O)NC1C(NC(=O)NCCC)N(C)C(=O)N1C (stereo not drawn)	HSF1 inhib -57.0
O=C(N/N=C/c1ccccc1)c1ccc2c(c1)OCO2	HSP90 inh 16.1 (no result: Hsp70 activator)
CC1=NNC(=O)C1C(c1ccccc1)C1C(=O)NN=C1C (stereo not drawn)	HSF-1 act 128
CCOc1ccc(NC(=O)CN(C)C(=O)c2ccccc2SCc2c(C)noc2C)cc1OCC	none (no result: NALP1 inh, Hsp70 activator, HSP90 inh, p-CIP stab down)
COC(=O)c1sc(NC(=S)NC(=O)c2ccccc2F)nc1C	none
CC(=O)c1ccc(NC(=O)C2CCN(S(=O)(=O)c3cccs3)CC2)cc1	none (no result: Hsp70 activator)
O=C(O)/C=C/c1cnc2ccccc2n1	none
c1ccc(-n2nnnc2-c2cnc(-c3ccncc3)nc2-c2cccs2)cc1	NALP1 inh 21.6
CSc1ccc(CN2CCC(CO)(Cc3ccc(Cl)cc3)CC2)cc1	NALP1 inh 28
O=c1c2c(nc3cc(-c4cccc(Cl)c4)[nH]n13)CCC2	none
CC(C)CN(CC(C)C)c1nc(N)c(C#N)c(CC#N)c1C#N	HSF-1 act 132
Cc1nnc(SCC(=O)Nc2cccc(S(=O)(=O)NC3=NCCCCC3)c2)n1Cc1ccccc1	none
Cc1ccc(C)c(OCc2cc(C(=O)N3CCN(c4ccccc4)CC3)no2)c1	HSF-1 act 56 (no result: Hsp70 activator)
Cc1cc(C)n(CCN(C)C(=O)C2CCC(=O)N(CCN3CCOCC3)C2)n1 (stereo not drawn)	none (no result: Hsp70 activator)
CCOc1ccc2nc(SCC(=O)NCc3ccc(S(N)(=O)=O)cc3)[nH]c2c1	none (no result: Hsp70 activator)
COc1cc2c3nnc(-c4ccc(F)cc4)c-3cn(Cc3ccc(F)cc3)c2cc1OC	NALP1 inh 34.9
Cn1c(N)c(C(C[N+](=O)[O-])c2c(F)cccc2Cl)c(=O)n(C)c1=O (stereo not drawn)	NALP1 inh 44.5 (no result: Hsp70 activator)
Cc1noc(/C=C/c2ccco2)c1S(=O)(=O)N1CCC(C(=O)NCc2ccco2)CC1	HSF1 inhib -72
CC(=O)N1N=C(c2ccc3ccccc3c2)OC1(C)C	NALP1 inh 60.3
O=C(CNC(=O)c1ccco1)Nc1ccncc1	none (no result: NALP1 inh, Hsp70 activator, HSP90 inh, p-CIP stab down)
NC(=O)NC(CC(=O)NCc1ccc2c(c1)OCO2)c1ccccc1Cl (stereo not drawn)	none (no result: Hsp70 activator)
COCC(=O)N(Cc1cc2ccc(C)cc2[nH]c1=O)c1cccc(C)c1	none (no result: Hsp70 activator)
CCOC(=O)C1=NN(C(=O)c2ccc(OC)cc2)C(O)(c2ccc(Cl)cc2)C1 (stereo not drawn)	HSF-1 act 80.3
Cc1ccc(C)c2[nH]c(=O)c(CN(CC3CCCO3)C(=S)NCc3ccco3)cc12 (stereo not drawn)	none (no result: NALP1 inh, Hsp70 activator)
O=C(Nc1nc2cc3c(cc2s1)OCCO3)c1ccncc1	none (no result: HSF1 inhib, HSF-1 act)
COc1ccc(C)cc1NC(=O)CN1C(=O)COc2ccc(S(=O)(=O)N3CCC(C)CC3)cc21	none (no result: Hsp70 activator)
Cc1cc(O)cc(=O)n1CCc1ccccc1	none (no result: Hsp70 activator)

Screens as filed in PubChem.
